Each structure is given as a SMILES string. Activity calls are given as the source filed them. Rule for the calls: active = hit-call score of the fitted dose curve at least 0.9, where 1 is the maximum; inactive = score below 0.9.

A word on the AC50: it is the midpoint of the concentration-response curve, whichever way the signal moves.

Read-out in test [1]: serum amyloid A (SAA), SAA1 (gene 6288)
Briefly: BSK_CASM3C_SAA: BioMAP Diversity Plus: CASM3C Assay for serum amyloid A (SAA) Biomarker Activity (AID 2283049).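 Note: SAA protein level quantified by ELISA.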 The note with it: primary human coronary artery smooth muscle cells; actives raise or lower the signal.

A short description of test [2]: BSK_CASM3C_SRB: Viability Assessment in the BioMAP Diversity Plus: CASM3C Assay (AID 2283050).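 Note: cells exposed to compound for 24 h.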 The conditions noted are these: primary human coronary artery smooth muscle cells.
Read-out in test [3]: Thrombomodulin, THBD (gene 7056)
Briefly: BSK_CASM3C_Thrombomodulin: BioMAP Diversity Plus: CASM3C Assay for Thrombomodulin Biomarker Activity (AID 2283051).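 Note: thrombomodulin protein level measured by ELISA 24 h after dosing.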 The note with it: primary human coronary artery smooth muscle cells; actives raise or lower the signal.

Read-out in test [4]: Tissue Factor, F3 (gene 2152)
Kind of test: BSK_CASM3C_TissueFactor: BioMAP Diversity Plus: CASM3C Assay for Tissue Factor Biomarker Activity (AID 2283052).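 Note: cell surface tissue factor protein level read by ELISA.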 The note with it: primary human coronary artery smooth muscle cells; actives raise or lower the signal.

Read-out in test [5]: Interferon-gamma inducible Protein 10 (IP10), CXCL10 (gene 3627)
Kind of test: BSK_hDFCGF_IP10: BioMAP Diversity Plus: hDFCGF Assay for Interferon-gamma inducible Protein 10 (IP10) Biomarker Activity (AID 2283053). The note with it: primary human foreskin fibroblasts; actives raise or lower the signal. Put shortly:
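Chemical-treated human skin fibroblasts (primary) were sampled at 24 h for IP-10 by ELISA. Both increases and decreases relative to DMSO were scored.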

Read-out in test [6]: Urokinase-type plasminogen activator receptor (uPAR), PLAUR (gene 5329)
Kind of test: BSK_CASM3C_uPAR: BioMAP Diversity Plus: CASM3C Assay for Urokinase-type plasminogen activator receptor (uPAR) Biomarker Activity (AID 2283054).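 Note: cell-surface uPAR protein level quantified by ELISA.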 The conditions noted are these: primary human coronary artery smooth muscle cells; actives raise or lower the signal.

Read-out in test [7]: Vascular cell adhesion molecule 1 (VCAM1), VCAM1 (gene 7412)
Kind of test: BSK_CASM3C_VCAM1: BioMAP Diversity Plus: CASM3C Assay for Vascular cell adhesion molecule 1 (VCAM1) Biomarker Activity (AID 2283055).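 Note: VCAM-1 protein level quantified by ELISA on the cells.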 The note with it: primary human coronary artery smooth muscle cells; actives raise or lower the signal.

Read-out in test [8]: Collagen III, COL3A1 (gene 1281)
Briefly: BSK_hDFCGF_CollagenIII: BioMAP Diversity Plus: hDFCGF Assay for Collagen III Biomarker Activity (AID 2283056). The note with it: primary human foreskin fibroblasts; actives raise or lower the signal. The gist of the method: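 Cells: human foreskin fibroblasts, primary. Dosing followed by 24 h incubation, then ELISA for collagen III. Both increases and decreases scored relative to DMSO.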

Read-out in test [9]: Interleukin-8 (IL8), CXCL8 (gene 3576)
Briefly: BSK_hDFCGF_IL8: BioMAP Diversity Plus: hDFCGF Assay for Interleukin-8 (IL8) Biomarker Activity (AID 2283058). The note with it: primary human foreskin fibroblasts; actives raise or lower the signal. Put shortly: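 IL-8 levels from compound-treated primary human fibroblasts were read by ELISA at 24 h, with DMSO serving as baseline for bidirectional fitting.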

Test [10] can be described thus: BSK_hDFCGF_Proliferation: Cell Proliferation Assessment in the BioMAP Diversity Plus: hDFCGF Assay (AID 2283059).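 Note: curves fitted for both rise and fall of signal versus DMSO baseline.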 The conditions noted are these: primary human foreskin fibroblasts. Put shortly:
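This proliferation readout used SRB total-protein staining of human foreskin fibroblasts […], normalized to DMSO with bidirectional curve fitting.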

Read-out in test [11]: Macrophage colony-stimulating factor (MCSF), CSF1 (gene 1435)
Kind of test: BSK_hDFCGF_MCSF: BioMAP Diversity Plus: hDFCGF Assay for Macrophage colony-stimulating factor (MCSF) Biomarker Activity (AID 2283060). The note with it: primary human foreskin fibroblasts; actives raise or lower the signal. Put shortly:
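M-CSF levels, determined by ELISA, are taken at 24 h after dosing human skin fibroblasts. Responses in either direction are fitted with DMSO serving as the baseline.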

A short description of test [12]: BSK_hDFCGF_SRB: Viability Assessment in the BioMAP Diversity Plus: hDFCGF Assay (AID 2283061).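 Note: cells exposed to compound for 24 h before the read.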 The note with it: primary human foreskin fibroblasts. Put shortly:
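Cells were dosed with test chemical, cultured 24 h, fixed with 10% TCA, then stained with 0.1% SRB and read at 560 nm. The fibroblasts were human foreskin primary cells, and DMSO served as baseline.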

Read-out in test [13]: TIMP metallopeptidase inhibitor 1 (TIMP1), TIMP1 (gene 7076)
Kind of test: BSK_hDFCGF_TIMP1: BioMAP Diversity Plus: hDFCGF Assay for TIMP metallopeptidase inhibitor 1 (TIMP1) Biomarker Activity (AID 2283062). The conditions noted are these: primary human foreskin fibroblasts; actives raise or lower the signal. Put shortly: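 Fibroblasts from human foreskin are treated with test chemical and harvested at 24 h. TIMP-1 is quantified by ELISA, and gain or loss of signal is scored against DMSO.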

Read-out in test [14]: Monokine induced gamma interferon (MIG), CXCL9 (gene 4283)
Kind of test: BSK_hDFCGF_MIG: BioMAP Diversity Plus: hDFCGF Assay for Monokine induced gamma interferon (MIG) Biomarker Activity (AID 2283063). The note with it: primary human foreskin fibroblasts; actives raise or lower the signal. Put shortly: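 MIG signal, determined by ELISA, reflects 24 h chemical exposure of human skin primary fibroblasts. DMSO serves as negative control and baseline.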

Read-out in test [15]: Matrix Metallopeptidase 1 (MMP1), MMP1 (gene 4312)
Kind of test: BSK_hDFCGF_MMP1: BioMAP Diversity Plus: hDFCGF Assay for Matrix Metallopeptidase 1 (MMP1) Biomarker Activity (AID 2283064). The conditions noted are these: primary human foreskin fibroblasts; actives raise or lower the signal. The gist of the method: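 ELISA read-out of MMP1 from human foreskin fibroblasts (primary skin cells), 24 h post-dose. Gain or loss of signal was fitted bidirectionally versus DMSO negative control; cytotoxicity was checked by SRB in parallel cultures.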

Read-out in test [16]: Vascular cell adhesion molecule 1 (VCAM1), VCAM1 (gene 7412)
Briefly: BSK_hDFCGF_VCAM1: BioMAP Diversity Plus: hDFCGF Assay for Vascular cell adhesion molecule 1 (VCAM1) Biomarker Activity (AID 2283065).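 For AC50: VCAM-1 protein level quantified by ELISA after 24 h chemical exposure.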 The conditions noted are these: primary human foreskin fibroblasts; actives raise or lower the signal. The gist of the method:
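Cells are dosed, cultured for 24 h, then VCAM-1 is quantified by ELISA; signal increases and decreases are both fitted relative to DMSO.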

Read-out in test [17]: Plasminogen activator inhibitor-1 (PAI1), SERPINE1 (gene 5054)
Kind of test: BSK_hDFCGF_PAI1: BioMAP Diversity Plus: hDFCGF Assay for Plasminogen activator inhibitor-1 (PAI1) Biomarker Activity (AID 2283066). The note with it: primary human foreskin fibroblasts; actives raise or lower the signal. Put shortly: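 Human skin fibroblast cultures receive chemical for 24 h before PAI-1 is measured by ELISA; signal changes are fitted bidirectionally against DMSO-treated wells.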

Read-out in test [18]: Intercellular Adhesion Molecule 1 (ICAM1), ICAM1 (gene 3383)
Briefly: BSK_KF3CT_ICAM1: BioMAP Diversity Plus: KF3CT Assay for Intercellular Adhesion Molecule 1 (ICAM1) Biomarker Activity (AID 2283067). The note with it: primary human keratinocytes with fibroblasts; actives raise or lower the signal. Put shortly: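 Dose the keratinocyte/fibroblast co-culture, wait 24 h, measure ICAM-1 by ELISA, then fit increases or decreases against DMSO. Cytotoxicity is checked in parallel cultures by SRB total-protein staining.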

Read-out in test [19]: Interferon-gamma inducible Protein 10 (IP10), CXCL10 (gene 3627)
Briefly: BSK_KF3CT_IP10: BioMAP Diversity Plus: KF3CT Assay for Interferon-gamma inducible Protein 10 (IP10) Biomarker Activity (AID 2283068). The conditions noted are these: primary human keratinocytes with fibroblasts; actives raise or lower the signal. Put shortly:
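Signal is secreted/surface IP-10 by ELISA in a human primary skin co-culture of keratinocytes and foreskin fibroblasts, taken 24 h post-dosing; DMSO served as negative control.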

For `CCCCOC(=O)C(C)Oc1ccc(Oc2ccc(C(F)(F)F)cn2)cc1` (stereo not given), the outcome in test [1], in test [2], in test [3], in test [4], in test [5] and in test [6] was inactive. Moreover, the outcome in test [7], in test [8], in test [9], in test [10], in test [11] and in test [12] was inactive. Besides, the result in test [13], in test [14], in test [15], in test [16], in [17] and in [18] was inactive. Besides, the outcome in [19] was inactive.

`CCOC(=O)[C@H](C)Oc1ccc(Oc2nc3ccc(Cl)cc3o2)cc1`: the outcome in test [1], in test [2], in test [3], in test [4], in test [5] and in [6] was inactive. For the same molecule, the outcome in test [7], in test [9], in test [11], in test [13], in [15] and in test [16] was inactive. Further, the result in [17] and in test [18] was inactive. Besides, the concentration at half-maximal activity (AC50) is 3.97 µM (active) in test [8], 24.9 µM (active) in test [10], 0.508 µM (active) in test [12] and 25.3 µM (active) in [19].

On to `CC(C)CCCCCCc1ccc(O)cc1`, for which the AC50 is 30.9 µM (active) in [1]; 32.6 µM (active) in test [2]; 4.65 µM (active) in [3]; 26.9 µM (active) in test [4]; 9.75 µM (active) in test [5]; 31.8 µM (active) in test [6]. Moreover, the half-maximal activity concentration (AC50) in test [7] was 33.8 µM (active); in test [8], 9.95 µM (active); in test [9] it was 11.7 µM (active); in [10] it was 7.24 µM (active); in test [11] it was 8.61 µM (active); in test [12], 10.2 µM (active). The half-maximal activity concentration (AC50) is 11.9 µM (active) in test [13]; 9.57 µM (active) in [15]; 9.07 µM (active) in test [16]; 11.1 µM (active) in test [17]; 7.58 µM (active) in test [18]; 9.35 µM (active) in [19].

For the molecule `C[C@]12C[C@H](O)[C@H]3[C@@H](CCC4=CC(=O)CC[C@@]43C)[C@@H]1CC[C@@H]2C(=O)CO`, the half-maximal activity concentration (AC50) is 0.668 µM (active) in test [1] and 1.4 µM (active) in test [15]. The outcome in [2], in test [3], in test [4], in [5], in [6] and in test [7] was inactive. Besides, the outcome in [8], in test [9], in test [10], in test [12], in test [13] and in test [14] was inactive. For the same molecule, the result in test [16], in test [17], in [18] and in [19] was inactive.

As for `COC(=O)c1ccc(CNS(C)(=O)=O)cc1S(=O)(=O)NC(=O)Nc1nc(OC)cc(OC)n1`, the outcome in test [1], in test [2], in test [3], in test [4], in test [5] and in test [6] was inactive. The outcome in test [7], in test [8], in test [9], in test [10], in test [11] and in test [12] was inactive. The outcome in [13], in [15], in test [16], in test [17], in test [18] and in test [19] was inactive.

In the case of `S=C([S-])NCCNC(=S)[S-].[Mn+2]`, the outcome in [1], in [2], in [4], in test [6], in test [7] and in test [9] was inactive. The outcome in [12] and in [13] was inactive. The half-maximal activity concentration (AC50) was 27.1 µM (active) in test [3]; 30.7 µM (active) in test [5]; 29.1 µM (active) in test [8]; 8.5 µM (active) in [10]; 25.8 µM (active) in test [11]; 4.73 µM (active) in [15]. The half-maximal activity concentration (AC50) in test [17] was 16.4 µM (active); in [19], 27.4 µM (active).

For `CCCCOCCOCCOCc1cc2c(cc1CCC)OCO2`, the outcome in test [1], in test [2], in [3], in test [4], in [5] and in [7] was inactive. The result in test [9], in test [13], in test [16], in [17], in test [18] and in test [19] was inactive. For the same molecule, the AC50 in test [6] was 20 µM (active); in test [8] it was 20 µM (active); in test [10], 31 µM (active); in test [11], 12.9 µM (active); in [12], 25.3 µM (active); in test [15] it was 3.97 µM (active).

For the origin of these results see PubChem BioAssay (EPA / NIEHS).
